Test results from the supplement of paper PMC10037445.
The full ranking holds about 2,900 compounds; the median of “NF-kB SEAP reporter activity, fold change vs agonist alone” is about 0.99, and the highest 2% start at about 2.6. This excerpt belongs to a sample that is enriched for the highest values.

Legend:
RAW-Dual [1] = assay: NF-kB SEAP reporter activity, fold change vs agonist alone; higher = enhanced NF-kB activity; conditions: library stock concentration (final ~1000-fold dilution): 10 mM
Procedure, shortened: (§1)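 Reporter activity is given as fold change relative to agonist-alone wells. To measure it, 50 nL of library stock was pin-tooled onto RAW-Dual macrophages (50,000 cells/well, DMEM, 384-well plates), a PRR agonist followed 1 h later, and cells stayed at 37 °C, 5% CO2. Twenty hours on, supernatant was assayed for IRF (QuantiLuc luminescence) and NF-κB (QuantiBlue, 620 nm absorbance), and wells under 70% of agonist-control IncuCyte confluency in both mask sets were marked cytotoxic.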

RAW-Dual [2] = assay: NF-kB SEAP reporter activity, fold change vs agonist alone; cytotoxicity flag (confluency mask): not cytotoxic; higher = enhanced NF-kB activity
Procedure, shortened: as §1

RAW-Dual [3] = assay: NF-kB SEAP reporter activity, fold change vs agonist alone; cytotoxicity flag (confluency mask): cytotoxic (confluency <70% of control); higher = enhanced NF-kB activity
Procedure, shortened: as §1

[4] = cytotoxicity flag (confluency mask): not cytotoxic, agonist: Imiquimod (TLR7) […]
[5] = cytotoxicity flag (confluency mask): not cytotoxic, agonist: MPLA (TLR4) […]
[6] = agonist: ODN 1826 (TLR9) 0.5 ug/mL
[7] = agonist: Pam2CSK4 (TLR2/6) 0.1 ug/mL
[8] = agonist: Pam3CSK4 (TLR2/1) 0.1 ug/mL

CN(C)C(=O)CCSC(SCCC(=O)O)c1cccc(C=Cc2ccc3ccc(Cl)cc3n2)c1 (centres undefined)
NF-kB SEAP reporter activity (RAW-Dual [1]; [4]): 0.973
NF-kB SEAP reporter activity (RAW-Dual [1]; [5]): 1.05

Cc1cc(N2CCOCC2)ccc1Nc1nc(NC2CCCCC2)c2nc[nH]c2n1
NF-kB SEAP reporter activity (RAW-Dual [1]; [4]): 0.925
NF-kB SEAP reporter activity (RAW-Dual [1]; [5]): 1.04

Cc1cc(N2CCOCC2)cc2[nH]c(-c3c(NCC(O)c4cccc(Cl)c4)cc[nH]c3=O)nc12 (centres undefined) (library stock concentration (final ~1000-fold dilution): 10 mM)
NF-kB SEAP reporter activity (RAW-Dual [2]; agonist: LPS (TLR4) 0.1 ug/mL): 0.682
NF-kB SEAP reporter activity (RAW-Dual [2]; [6]): 3.16
NF-kB SEAP reporter activity (RAW-Dual [2]; [7]): 0.436
NF-kB SEAP reporter activity (RAW-Dual [2]; [8]): 0.595

CNC(=O)c1ccccc1Nc1nc(Nc2ccc(N3CCOCC3)cc2OC)ncc1Cl (library stock concentration (final ~1000-fold dilution): 10 mM)
NF-kB SEAP reporter activity (RAW-Dual [2]; agonist: LPS (TLR4) 0.1 ug/mL): 0.332
NF-kB SEAP reporter activity (RAW-Dual [2]; [6]): 0.296
NF-kB SEAP reporter activity (RAW-Dual [2]; [7]): 0.134
NF-kB SEAP reporter activity (RAW-Dual [2]; [8]): 0.246

Cc1cc(N2CCOCC2)cc2[nH]c(-c3c(NCC(O)c4cccc(Cl)c4)cc[nH]c3=O)nc12 (centres undefined)
NF-kB SEAP reporter activity (RAW-Dual [1]; [4]): 2.06
NF-kB SEAP reporter activity (RAW-Dual [1]; [5]): 0.802

Cc1cc(N2CCOCC2)ccc1Nc1nc(NC2CCCCC2)c2nc[nH]c2n1 (library stock concentration (final ~1000-fold dilution): 10 mM)
NF-kB SEAP reporter activity (RAW-Dual [2]; agonist: LPS (TLR4) 0.1 ug/mL): 1.44
NF-kB SEAP reporter activity (RAW-Dual [2]; [6]): 0.814
NF-kB SEAP reporter activity (RAW-Dual [2]; [7]): 1
NF-kB SEAP reporter activity (RAW-Dual [2]; [8]): 0.926

CNC(=O)c1ccccc1Nc1nc(Nc2ccc(N3CCOCC3)cc2OC)ncc1Cl
NF-kB SEAP reporter activity (RAW-Dual [1]; [4]): 0.466
NF-kB SEAP reporter activity (RAW-Dual [1]; [5]): 0.594

Cl.NC12CC3CC(CC(C3)C1)C2 (library stock concentration (final ~1000-fold dilution): 10 mM)
NF-kB SEAP reporter activity (RAW-Dual [2]; agonist: LPS (TLR4) 0.1 ug/mL): 1.03
NF-kB SEAP reporter activity (RAW-Dual [2]; [6]): 0.798
NF-kB SEAP reporter activity (RAW-Dual [2]; [7]): 0.873
NF-kB SEAP reporter activity (RAW-Dual [2]; [8]): 1.02

Cl.NC12CC3CC(CC(C3)C1)C2
NF-kB SEAP reporter activity (RAW-Dual [1]; [4]): 0.884
NF-kB SEAP reporter activity (RAW-Dual [1]; [5]): 1.08

Cc1ccc(NC(=O)c2ccc(CN3CCN(C)CC3)cc2)cc1Nc1nccc(-c2cccnc2)n1
NF-kB SEAP reporter activity (RAW-Dual [1]; [4]): 1.31
NF-kB SEAP reporter activity (RAW-Dual [1]; [5]): 1.69

Nc1ccccc1NC(=O)c1ccc(CNC(=O)OCc2cccnc2)cc1 (library stock concentration (final ~1000-fold dilution): 10 mM)
NF-kB SEAP reporter activity (RAW-Dual [2]; agonist: LPS (TLR4) 0.1 ug/mL): 1.22
NF-kB SEAP reporter activity (RAW-Dual [2]; [6]): 1.02
NF-kB SEAP reporter activity (RAW-Dual [2]; [7]): 1.07
NF-kB SEAP reporter activity (RAW-Dual [2]; [8]): 1.14

Nc1ccccc1NC(=O)c1ccc(CNC(=O)OCc2cccnc2)cc1
NF-kB SEAP reporter activity (RAW-Dual [1]; [4]): 0.921
NF-kB SEAP reporter activity (RAW-Dual [1]; [5]): 1.06

Nc1ccccc1NC(=O)c1ccc(CNc2nccc(-c3cccnc3)n2)cc1 (library stock concentration (final ~1000-fold dilution): 10 mM)
NF-kB SEAP reporter activity (RAW-Dual [3]; agonist: LPS (TLR4) 0.1 ug/mL): 5.7
NF-kB SEAP reporter activity (RAW-Dual [3]; [6]): 3.2
NF-kB SEAP reporter activity (RAW-Dual [3]; [7]): 0.984
NF-kB SEAP reporter activity (RAW-Dual [3]; [8]): 1.9

Cc1ccc(NC(=O)c2ccc(CN3CCN(C)CC3)cc2)cc1Nc1nccc(-c2cccnc2)n1 (library stock concentration (final ~1000-fold dilution): 10 mM)
NF-kB SEAP reporter activity (RAW-Dual [2]; agonist: LPS (TLR4) 0.1 ug/mL): 1.23
NF-kB SEAP reporter activity (RAW-Dual [2]; [6]): 0.212
NF-kB SEAP reporter activity (RAW-Dual [2]; [7]): 1.55
NF-kB SEAP reporter activity (RAW-Dual [2]; [8]): 1.42

Nc1ccccc1NC(=O)c1ccc(CNc2nccc(-c3cccnc3)n2)cc1
NF-kB SEAP reporter activity (RAW-Dual [1]; cytotoxicity flag (confluency mask): cytotoxic (confluency <70% of control), agonist: Imiquimod (TLR7) […]): 2.7
NF-kB SEAP reporter activity (RAW-Dual [1]; cytotoxicity flag (confluency mask): cytotoxic (confluency <70% of control), agonist: MPLA (TLR4) […]): 2.58
